# Source: article PMC5540273 (PLoS ONE, 2017)
# Legend:
# Details in all cases: concentration: 1 μM,replicates: in singlicate; n = 1
# MTOR = tested on: MTOR
# MUSK = tested on: MUSK
# MYLK2 = tested on: MYLK2
# MYLK4 = tested on: MYLK4
# MYLK = tested on: MYLK
# MYO3A = tested on: MYO3A
# MYO3B = tested on: MYO3B
# NDR1 = tested on: T1, NDR1
# T1 construct: gene STK38
# NDR2 = tested on: NDR2
# NEK10 = tested on: NEK10
# 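Also: KINOMEscan kinase panel screen.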
Compound,%Inh (MTOR),%Inh (MUSK),%Inh (MYLK2),%Inh (MYLK4),%Inh (MYLK),%Inh (MYO3A),%Inh (MYO3B),%Inh (NDR1),%Inh (NDR2),%Inh (NEK10)
COC(=O)c1cccc(NC(=O)NC2CCN(c3ccnc(NCc4ccc(F)cc4)n3)CC2)c1 [GSK1379860],23%,0%,7%,0%,0%,0%,0%,0%,0%,1%
CN(c1cccc(CNc2nc(Nc3ccc4c(c3)CC(=O)N4)ncc2C(F)(F)F)c1)S(C)(=O)=O,24%,58%,74%,24%,0%,0%,1%,49%,0%,0%
O=C(Nc1n[nH]c2cc(-c3ccco3)ccc12)C1CC1 [SB-737447],0%,0%,86%,6%,44%,14%,0%,0%,22%,0%
CCn1c(-c2nonc2N)nc2cncc(CNC3CCNCC3)c21.Cl [SB-747651],30%,9%,4%,0%,8%,5%,0%,1%,0%,20%
CN1CCN(CCCNc2nccc(-c3c(-c4ccc(F)cc4)nn4cc(C(N)=O)ccc34)n2)CC1 [GW622475],5%,6%,10%,5%,26%,10%,0%,33%,0%,25%
Cc1nnc(-c2ccc3occ(-c4ccc(S(C)=O)cc4)c3n2)o1 (centres unmarked),0%,0%,6%,0%,0%,0%,0%,0%,0%,0%
CCCC(=O)Nc1n[nH]c2ncccc12 [SB-601436],0%,0%,0%,0%,2%,0%,12%,9%,0%,0%
Cc1ccc(Nc2ccnc(Nc3ccc4c(c3)CS(=O)(=O)C4)n2)cc1O.Cl [GW579362],30%,53%,32%,87%,27%,15%,0%,28%,0%,16%
CNC(=O)c1ccccc1Nc1nc(Nc2cccc(CS(C)(=O)=O)c2)ncc1C.O=CO [GSK1520489],2%,69%,18%,99.8%,30%,28%,0%,92.2%,80%,14%
CC(=O)Nc1nc2cnc(Nc3cc(NC(=O)c4cccc(CC(C)(C)C#N)c4)ccc3C)nc2s1,14%,2%,0%,14%,42%,25%,0%,0%,13%,0%
CS(=O)(=O)Nc1ccc(-c2ccnc3[nH]ccc23)cc1 [GSK993273],9%,24%,27%,95.5%,43%,0%,0%,20%,6%,71%
COc1cc2ncn(-c3cc(OCC4CCCCC4)c(C(N)=O)s3)c2cc1OC [GSK204559],7%,4%,9%,85%,20%,0%,0%,11%,0%,4%
Cc1cccc2c(-c3ccncc3)c(-c3ccc(F)cc3)nn12.Cl [GW461487],0%,7%,2%,0%,14%,8%,0%,25%,0%,14%
COc1cc(Nc2nccc(N3CCC(NC(=O)c4cccc(C#N)c4)C3)n2)cc(OC)c1OC (centres unmarked) [GSK1379751],0%,0%,0%,4%,0%,46%,0%,0%,0%,6%
C[C@@H](Oc1cc(-n2cnc3cc(-c4ccncc4)ccc32)sc1C(N)=O)c1ccccc1Cl [GSK479719],6%,11%,22%,0%,1%,0%,0%,0%,0%,0%
CCOC(=O)N1CCC(n2cnc(-c3ccc(F)cc3)c2-c2ccnc(N)n2)CC1 [SB-219952],66%,0%,20%,21%,45%,17%,0%,0%,0%,0%
Cl.Cl.NC[C@H](CC1CCCCC1)NC(=O)c1ccc(-c2ccnc3[nH]ccc23)s1 [GSK1581428],14%,61%,62%,99.9%,66%,0%,0%,95.8%,79%,17%
